Inconclusive results are not listed. Calls of active or inactive are those of the source. The call rests on the fitted dose curve; in most records, active means well fitted activation curve with a large enough effect; inconclusive means small, poorly fitted or top-dose-only effect; inactive means no such curve, though single readings can be large or run the other way.

The nature of this test: Extended Characterization of HPGD Inhibitors: PGE2 Assay in LNCaP Cells. The note with it: PGE2 HTRF level, 16 h. An excerpt: The central role of HPGD is to inactivate prostaglandins such as prostaglandin E2 (PGE2) or prostaglandin D2 (PGD2). These prostaglandins are involved in a number of processes, including inflammation, differentiation, and cellular signaling, which makes HPGD an important target for pharmacological intervention. A number of prostaglandins of particular biological interest have been identified as substrates of HPGD. […] Over-production of PGE2 has been reported to promote tumor-associated neovascularization, cell proliferation, and tumor growth. […] In this orthogonal assay, we set out to measure if compounds were able to increase PGE2 production NIH Chemical Genomics Center [NCGC] NIH Molecular Libraries Probe Centers Network [MLPCN] MLPCN Grant: MH084681 Assay Submitter (PI): Structural Genomics Consortium
A549 cells, LNCaP cells or media were dispensed in 384-well plates (ProxiPlate-384 Plus, PerkinElmer, Shelton, CT) at 5,000 cells/9.9 uL/well using a CappAero384 multichannel pipette (Odense, Denmark). Separately on the plate, 10 uL of PGE2 calibration standards at a starting assay concentration of 5,000 pg/mL (1:2 dilution, 12-points, n = 1, prepared in media, Cisbio, Bedford, MA) were dispensed. Compounds (100 nL, final concentration range from 41.9 nM to 100 uM) were transferred using an ATS Acoustic Liquid Dispenser (EDC Biosystems, Fremont, CA). After being mixed using an automated liquid handler (CyBio, Jena, Germany), samples were incubated (37 deg C, 5% CO2, under a humidified atmosphere) for 16 hours. PGE2 labeled conjugates were added to each well, first 5 uL of PGE2-d2, followed by 5 uL of anti-PGE2-cryptate, centrifuged (1,500 rpm, 15 sec) and incubated (RT, protected from light) for 5 hours. Time-resolved fluorescence intensity (320 nm excitation, 615 and 665 nm emission) was measured using an Envision plate reader (PerkinElmer). Data was expressed as the ratio of 665 nm/615 nm emissions. Concentration (pg/mL) of samples were calculated from a 4-parameter logistic calibration curves of the PGE2 standards.
A general note: Time-resolved FRET reads energy transfer from a long-lived donor to a nearby acceptor.
Regarding `Cc1cc(-c2nnc3n2CCCCC3)c(C)n1-c1ccc(C(C)(C)C)cc1`, the Potency is 2220 nM (active).

For `COc1ccc(-n2c(C)cc(-c3nnc4n3CCCCC4)c2C)cc1`, the Potency is 2800 nM (active).

As to `Cc1cc(-c2nnc3n2CCCCC3)c(C)n1-c1ccc(Cl)cc1`, the Potency is 2220 nM (active).

With `Cc1cc(-c2nnc3n2CCCCC3)c(C)n1-c1cccnc1`, the Potency is 4430 nM (active).

The values are drawn from PubChem BioAssay AID743172 (National Center for Advancing Translational Sciences (NCATS), 2013).
